“And” between values parts separate entries of the source, which are not always exact repeats. Equal entries are not always repeated. Inconclusive results are not listed. A call without a number means that no potency is given here. The source holds several records for some structures; these can differ, active in one and inactive in another. The source made the active and inactive calls. Calls come from the whole dose curve; as a rule, active = well fitted inhibition curve with a large enough effect; inconclusive = small, poorly fitted or top-dose-only effect; inactive = flat fitted curve, though single readings scatter.
Target: RecQ-like DNA helicase BLM (Homo sapiens) (UniProt P54132)
Assay: qHTS for Inhibitors of Bloom's syndrome helicase (BLM): Helicase ATPase Orthogonal Confirmatory Assay for SAR
Details: purified BLM helicase ATPase activity assay; series mostly up to 57.1 µM
Outline: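 Purified BLM (2 nM) in Tris-HCl pH 8.0 with MgCl2, DTT, Tween-20, preincubated 15 min with compound. Reaction with 200 nM ssDNA and 100 uM ATP ran 15 min; ADP-Glo luminescence, four-parameter Hill fit.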

Chain of RecQ-like DNA helicase BLM (Homo sapiens) (P54132 whole entry, looked up): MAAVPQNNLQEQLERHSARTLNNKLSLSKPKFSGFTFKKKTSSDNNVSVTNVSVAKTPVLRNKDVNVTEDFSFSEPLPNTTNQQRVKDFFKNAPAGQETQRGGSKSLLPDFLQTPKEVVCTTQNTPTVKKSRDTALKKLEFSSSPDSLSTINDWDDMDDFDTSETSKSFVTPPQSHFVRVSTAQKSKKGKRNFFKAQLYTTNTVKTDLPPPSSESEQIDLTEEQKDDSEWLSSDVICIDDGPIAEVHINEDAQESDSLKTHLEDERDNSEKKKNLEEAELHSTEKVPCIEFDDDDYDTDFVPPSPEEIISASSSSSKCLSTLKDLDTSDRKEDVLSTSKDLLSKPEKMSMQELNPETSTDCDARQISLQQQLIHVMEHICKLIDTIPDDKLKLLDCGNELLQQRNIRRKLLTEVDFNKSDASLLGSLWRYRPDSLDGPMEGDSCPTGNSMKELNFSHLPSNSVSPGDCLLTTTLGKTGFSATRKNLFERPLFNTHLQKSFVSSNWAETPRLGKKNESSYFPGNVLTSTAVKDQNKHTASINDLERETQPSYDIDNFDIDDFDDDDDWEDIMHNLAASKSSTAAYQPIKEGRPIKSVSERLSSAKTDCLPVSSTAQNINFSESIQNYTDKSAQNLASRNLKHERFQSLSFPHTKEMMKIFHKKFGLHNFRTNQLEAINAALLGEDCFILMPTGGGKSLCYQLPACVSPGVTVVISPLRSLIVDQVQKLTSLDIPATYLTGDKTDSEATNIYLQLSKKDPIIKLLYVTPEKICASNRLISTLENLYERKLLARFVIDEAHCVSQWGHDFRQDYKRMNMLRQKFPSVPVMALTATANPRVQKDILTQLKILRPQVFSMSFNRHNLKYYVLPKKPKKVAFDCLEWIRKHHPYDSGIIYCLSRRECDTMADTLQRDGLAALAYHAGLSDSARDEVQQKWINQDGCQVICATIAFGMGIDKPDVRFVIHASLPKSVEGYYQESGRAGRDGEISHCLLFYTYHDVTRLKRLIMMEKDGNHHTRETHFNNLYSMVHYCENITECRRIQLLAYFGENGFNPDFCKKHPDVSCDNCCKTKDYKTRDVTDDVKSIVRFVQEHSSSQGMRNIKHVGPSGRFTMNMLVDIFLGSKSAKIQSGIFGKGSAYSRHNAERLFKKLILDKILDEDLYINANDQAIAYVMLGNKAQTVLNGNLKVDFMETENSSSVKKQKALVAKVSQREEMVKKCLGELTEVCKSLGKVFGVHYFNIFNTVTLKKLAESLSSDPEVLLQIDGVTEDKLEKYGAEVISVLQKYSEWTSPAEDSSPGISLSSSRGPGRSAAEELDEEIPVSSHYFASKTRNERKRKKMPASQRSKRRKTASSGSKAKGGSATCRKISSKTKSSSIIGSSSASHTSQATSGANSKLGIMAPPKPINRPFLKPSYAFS

| Structure (SMILES) | Potency |
| --- | --- |
| O=S(=O)(Cc1ccc(Cl)c(Cl)c1)Nc1nnc(-c2ccncc2)s1 | inactive |
| N/C(=N\c1nnc(-c2ccncc2)s1)Nc1ccc(F)c(C(F)(F)F)c1 | inactive and 20.4 µM (active) |
| O=C(Nc1ccc(Br)cc1)Nc1nnc(-c2ccncc2)s1 | 8.13 µM (active) |
| S=C(Nc1ccc(Cl)c(Cl)c1)Nc1nnc(-c2ccncc2)o1 | inactive |
| O=C(Nc1ccc(Cl)c(Cl)c1)Nc1ccc(-c2ccncc2)s1 | inactive |
| O=C(Nc1ccc(-n2ccnc2)c(F)c1)Nc1nnc(-c2ccncc2)s1 | 14.5 µM (active) |
| Cc1cc(NC(=O)Nc2nnc(C3CCCCC3)s2)ccc1Br | inactive |
| CCOc1ccc(NC(=O)Nc2ccc(-c3nc4ccccc4[nH]3)cc2)cc1 | inactive |
| O=C(Nc1ccc(Cl)c(Cl)c1)Nc1nnc(-c2ccc(F)cc2)s1 | inactive |
| O=C(Nc1nnc(-c2ccncc2)s1)Nc1cccc2ccccc12 | 5.61 µM (active) |
| O=C(Nc1nnc(-c2ccncc2)s1)Nc1ccc(Cl)cc1F | inactive |
| O=C(Nc1nnc(-c2ccncc2)s1)NC12CC3CC(CC(C3)C1)C2 | inactive |
| O=C(NCc1ccc(Cl)c(Cl)c1)Nc1nnc(-c2ccncc2)s1 | inactive |
| O=C(Nc1ccc2ccccc2c1)Nc1nnc(-c2ccc(Cl)cc2)s1 | inactive |
| O=C(Nc1ccc2ccccc2c1)Nc1nnc(-c2ccc(F)cc2)s1 | inactive |
| Nc1ccc(NC(=O)Nc2nnc(-c3ccncc3)s2)cc1C(F)(F)F | inactive |

| Structure (SMILES) | Potency |
| --- | --- |
| O=C(Nc1ccc(-c2nc3ccccc3[nH]2)cc1)Nc1ccc2c(c1)OCCO2 | inactive |
| CN1CCN(c2nnc(NC(=O)Nc3ccc(Cl)c(Cl)c3)s2)CC1 | inactive |
| COc1ccc(OC)c(-c2nnc(NC(=O)Nc3ccc4ccccc4c3)s2)c1 | inactive |
| S=C(Nc1ccc(Cl)c(Cl)c1)Nc1nnc(-c2ccncc2)s1 | 2.64 µM (active) |
| Cc1cc(NC(=O)Nc2nnc(-c3ccncc3)s2)ccc1C#N | 1.29 µM (active) |
| CCOC(=O)c1cccc(NC(=O)Nc2nnc(-c3ccncc3)s2)c1 | inactive |
| Cc1cc(NC(=O)Nc2nnc(-c3cccnc3)s2)ccc1F | inactive |
| O=C(Nc1ccc2ccccc2c1)Nc1nnc(-c2ccncc2)o1 | inactive |
| O=C(Nc1ccc2ccccc2c1)Nc1nnc(C2CCCCC2)s1 | inactive |
| O=c1c(Nc2ccc(Br)c(Br)c2)c(Nc2nnc(-c3ccncc3)s2)c1=O | 20.4 µM (active) |
| O=C(Nc1ccc(Cl)c([N+](=O)[O-])c1)Nc1nnc(-c2ccc(F)cc2)s1 | inactive |
| O=C(Nc1ccc2ccccc2c1)Nc1nnc(-c2ccccc2Cl)s1 | inactive |
| O=C(Nc1ccc2ccccc2c1)Nc1nnc(-c2ccccc2)s1 | inactive |
| O=C(Nc1ccc(Cl)c(Cl)c1)Nc1nnc(C2CCCCC2)s1 | inactive |
| O=C(Nc1ccc(Cl)c([N+](=O)[O-])c1)Nc1nnc(C2CCCCC2)s1 | inactive |
| O=C(NCc1ccccc1)Nc1nnc(-c2ccncc2)s1 | inactive |

Source: PubChem BioAssay AID720549 (National Center for Advancing Translational Sciences (NCATS), 2013)
